Reference: PMC5540273 (PLoS ONE, 2017)

tested on: FLT3-autoinhibited; conditions: concentration: 1 μM, replicates: in singlicate; n = 1
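Further: KINOMEscan kinase panel screen.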

SMILES	%Inh
Cn1cc(-c2[nH]c3cc(NC(=O)[C@H](N)C4CCCCC4)cc4c3c2C=NNC4=O)cn1	96.3%
O=C(Nc1ccccc1F)NC1CCN(c2ccnc(Nc3ccc(F)cc3)n2)CC1 [GSK1379800]	0%
Cc1ccc(F)c(C(=O)Nc2cccc(-c3nn4ccccc4c3-c3ccnc(Nc4cccc(F)c4)n3)c2)c1F [GSK361061]	0%
O=C(O)C(F)(F)F.O=C(O)C(F)(F)F.O=c1[nH]ccc2nc(N[C@@H]3CCCNC3)nc(Nc3ccc(S(=O)(=O)N4CCOCC4)cc3)c12 [GSK2177277]	99.6%
CN1CCN(CCCNc2nccc(-c3c(-c4ccc(F)cc4)nn4cc(C(F)(F)F)ccc34)n2)CC1 [GW621581]	0%
CSc1cccc2c(-c3ccncn3)c(-c3ccc(F)cc3)nn12 [GW514786]	0%
O=C(Nc1cccc(-c2nn3ccccc3c2-c2ccnc(Nc3cccc(C(F)(F)F)c3)n2)c1)c1c(F)cccc1F [GSK292658]	5%
COc1ccc(Nc2nccc(N3CCC(NC(=O)Nc4cccc(OC)c4)C3)n2)cc1 (centres unmarked) [GSK1379742]	20%
Cc1cccc(NC(=O)Nc2ccc(Oc3ncnc4ccn(C)c34)cc2)c1	64%
O=C(NC1CCN(c2ccnc(Nc3ccc(F)cc3)n2)C1)c1cc2ccccc2s1 (centres unmarked) [GSK1379716]	0%
O=c1[nH]cc(-c2ccc(N3CCOCC3)cc2)c2sc(-c3cn[nH]c3)cc12 [GSK2276055]	11%
Nc1ncc(-c2cccnc2)c2scc(-c3ccc4c(c3)CCN4C(=O)Cc3ccccc3)c12 [GSK683281]	5%
O=C(Nc1cccc(Oc2ccc3nc(NC(=O)C4CC4)cn3n2)c1)c1ccccc1C(F)(F)F	0%
Cl.Cl.NCC(NCc1ccc(-c2ccnc3[nH]ccc23)s1)c1ccccc1 (centres unmarked) [GSK1321565]	12%
COc1ccc(CNC(=O)NC2CCN(c3ccnc(Nc4ccc(F)cc4)n3)CC2)cc1 [GSK1379788]	0%
CCn1c(-c2nonc2N)nc2c(C#CC(C)(C)O)nc(OC[C@H](N)c3ccccc3)cc21 [GSK943949]	0%

SMILES	%Inh
CN(c1ccc(NC(=O)Nc2cc(C(F)(F)F)ccc2F)cc1)c1ccnc(Nc2ccc(S(N)(=O)=O)cc2)n1 [GW809893]	82%
O=C(Nc1n[nH]c2nc(-c3ccc(O)cc3)ccc12)C1CC1 [SB-710363]	18%
O=C(Nc1cccc(-c2nn3ccccc3c2-c2ccnc(Nc3cccc(F)c3)n2)c1)c1c(F)ccc(F)c1Cl [GSK357952]	15%
Nc1ncnc2c1nc(-c1ccccc1)n2-c1ccccc1 [SKF-97293]	14%
Cc1cccc(Nc2nc(N[C@H]3CCNC3)ncc2C(N)=O)c1.Cl [GSK2197149]	82%
COc1cccc(C2=C(Nc3ccc(Cl)c(C(=O)O)c3)C(=O)NC2=O)c1 [SB-390769]	0%
COc1cc(Nc2nccc(-c3c(-c4cccc(NC(=O)c5c(F)cccc5F)c4)nn4ccccc34)n2)cc(OC)c1OC [GSK323521]	0%
CC(=O)Nc1nc2cnc(Nc3cc(NC(=O)c4cccc(C5(C#N)CC5)c4Cl)ccc3C)nc2s1	0%
c1ccc(Oc2ccc(Nc3ccnc4cc(-c5ccc(CNCCN6CCOCC6)o5)ccc34)cc2)nc1 [GW567145]	8%
CNC(=O)c1ccccc1Nc1nc(Nc2ccc(N3CCOCC3)cc2)ncc1Cl.Cl [GSK1576028]	96.2%
Cl.Cl.NCC(NC(=O)c1cc(-c2ccccc2)c(-c2ccnc3[nH]ccc23)s1)c1ccccc1 (centres unmarked) [GSK1321561]	0%
Fc1ccc(-c2ncn(C3CCNCC3)c2-c2ccnc(Oc3ccc(-c4ccccc4)cc3)n2)cc1 [SB-245391]	1%
Cn1cc(-c2ccc3c(c2)CCN3C(=O)Cc2cccc(F)c2)c2c(N)ncnc21 [GSK2603358]	0%
COc1cc(Nc2nccc(N3CCC(NC(=O)c4cc5ccccc5s4)C3)n2)cc(OC)c1OC (centres unmarked) [GSK1379760]	3%
CC(=O)N1CCN(c2ccc(Nc3nccc(-c4sc(C(C)C)nc4-c4cccc(NS(=O)(=O)c5cccc(Cl)c5)c4)n3)cn2)CC1 [GSK1660437]	9%
COc1cc(Nc2ncc3c(C)nc(-c4cc5ccccc5[nH]4)n3n2)cc(OC)c1OC [GW869516]	75%
